Source: PubChem BioAssay AID1822 (The Scripps Research Institute Molecular Screening Center, 2009)
Values joined by “and” are separate entries in the source; they are usually repeats but may differ in a detail not shown here. Equal values may be shown once. Hit rate of the full screen: of about 290,000 compounds, about 3,500 (1.2%) were called active.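 The calls were made as follows: active = inhibition above the campaign mean inhibition over all tested compounds plus 3 SD (cut at about 28% in these data); inactive = the rest.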 For the sample, actives were picked, then their nearest neighbours and some compounds at random.

test system: M18 aspartyl aminopeptidase (Plasmodium falciparum 3D7); test: inhibition of P. falciparum M18 aminopeptidase – biochemical, QFRET, recombinant enzyme, primary screen (AID 1822); details: recombinant PfM18AAP, H-Glu-NHMec fluorogenic cleavage; at 7.35 µM; hits give high values;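 also: 0% = plate median of test compound wells and 100% = 2 mM ZnCl2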

| Compound | inhibition |
| --- | --- |
| CCN1/C(=C/c2ccc3ccc(C)cc3[n+]2CC)Sc2ccccc21 | -2.79% (inactive) |
| Oc1ccc(N=Cc2sc3ccccc3c2Cl)cc1 | 21.1% (inactive) |
| CCCc1nnc(NC(=O)CCC(=O)N2CCN(S(=O)(=O)c3ccc(OC)cc3)CC2)s1 | 3.89% (inactive) |
| CSc1nc2ccccc2c(=O)n1Cc1ccc(F)cc1 | 4.37% (inactive) |
| Cc1csc(NC(=O)Nc2ccccc2[N+](=O)[O-])n1 | 9.93% (inactive) |
| CCCc1nc2ccccc2c(=O)n1NC(=O)c1c(O)c2ccccc2[nH]c1=O | -1.38% (inactive) |
| CC(=O)Nc1cccc(C(=O)Nc2nc(C)cs2)c1 | -10.2% (inactive) |
| Cc1cc2oc(=O)cc(CN(C)Cc3ccc(OC(F)F)cc3)c2cc1Cl | -5.26% (inactive) |
| Oc1ccc(Br)cc1/C=N/Nc1ccccn1 | 15.5% (inactive) |
| Oc1ccccc1N1CCN(C(=S)NCc2ccccc2)CC1 | 9.57% (inactive) |
| COc1ccc(C(=O)NC2CC2)cc1OC1CCN(C/C=C/c2ccccc2)CC1 | -7.74% (inactive) |
| COc1cc(N2C(=O)CSC2=S)cc(OC)c1OC | 6.36% (inactive) |
| CCOc1ccc(C2C3=C(CCCC3=O)N(CC(=O)O)C3=C2C(=O)CCC3)cc1 | 32.6% (active) |
| Oc1ccc(-c2onc3ccc(Cl)cc23)cc1 | 1.68% (inactive) |
| O=C(CN1CCN(c2ccc(O)cc2)CC1)Nc1cc(S(=O)(=O)N2CCOCC2)ccc1Cl | 30.2% (active) |
| Cc1nn(C(C)(C)C)c(OC(=O)CC(C)C)c1S(=O)(=O)c1ccccc1 | 3.62% (inactive) |
| COc1cccc(C2Nc3cccc4cccc(c34)N2)c1 | -7.19% (inactive) |
| CCOc1ccc(C(=O)CCN2CCOCC2)cc1 | -12.6% (inactive) |
| Cc1cccn2c(=O)c3cc(C(=O)NCC4CCCO4)c(=N)n(Cc4ccc(F)cc4)c3nc12 (configuration not stated) | 5.3% (inactive) |
| Cc1cc(C)nc(-n2nc(C)cc2NC(=O)c2ccc(Br)o2)n1 | -3.58% (inactive) |
| O=C(C[n+]1ccc2c(c1)nnn2-c1ccccc1)c1ccc(Cl)cc1 | 0% (inactive) |
| COc1ccc2c(c1)C(C)=CC(C)(C)N2C(=O)CNCc1ccc2c(c1)OCO2 | 12.3% (inactive) |
| Cn1cncc1COC(=O)c1ccc(Cl)cc1 | -13.9% (inactive) |
| CNC(=O)c1c(NC(NC(=O)c2ccco2)C(=O)c2ccc(Cl)cc2)sc2c1CCCC2 (configuration not stated) | 35% (active) |
| CCc1[nH]nc(C(=O)N2CCCC(CO)(Cc3ccc(F)cc3F)C2)c1C (configuration not stated) | -13.6% (inactive) |

| Compound | inhibition |
| --- | --- |
| COc1cc(NC(=S)N2CCCC(C)C2)cc(OC)c1OC (configuration not stated) | 16.2% (inactive) |
| Cc1ccc(-c2n[nH]c(=S)n2/N=C/c2cc3c(cc2[N+](=O)[O-])OCO3)cc1 | 17.7% (inactive) |
| Cc1cccc([C@@H]2[C@@H]3C(=O)N(Cc4ccccc4)C(=O)[C@@H]3[C@]3(C)C(=O)N(c4ccc(Br)cc4)C(=O)N23)c1 | -12% (inactive) |
| Cc1ccc2nc(-c3cccc(Br)c3)cc(C(=O)Nn3cnnc3)c2c1 | 60.7% (active) |
| CC(=O)N/N=C/c1cc2c(cc1[N+](=O)[O-])OCO2 | 6.95% (inactive) |
| COc1cc(CN2CCN(Cc3ccc(C)cc3)CC2)c([N+](=O)[O-])cc1OC | 29.9% (active) |
| C=CCOc1cccc(CNCc2cccnc2)c1 | -17.3% (inactive) |
| O=C(c1ccccc1F)N1CCN(S(=O)(=O)c2ccc(Br)cc2)CC1 | 1.79% (inactive) |
| COc1cc(/C=N/Nc2ccc(C)cc2)cc(Br)c1O | 18.2% (inactive) |
| CN(C)c1ccc(CNC(=O)CN2C(=O)COc3ccc(S(=O)(=O)N4CCCC4)cc32)cc1 | 4.42% (inactive) |
| CCOC(=O)c1c(-c2ccccc2)oc2cc(Br)c(O)c(C=O)c12 | 28.4% (active) |
| CCOCCCNC(=O)c1ccc(CS(=O)(=O)c2cccc(C(F)(F)F)c2)o1 | 78.5% (active) |
| CCN(CC)c1ccc2cc(C(N)=O)/c(=N\NC(=O)c3ccncc3)oc2c1 | 17.2% (inactive) |
| CN(C)c1ccnc2sc(C(=O)c3ccccc3)c(N)c12 | 1.38% (inactive) |
| Cn1c(SCC(=O)N/N=C/c2ccc(O)c(O)c2)nc2ccccc21 | 61.1% (active) |
| O=C(NCc1cccnc1)C12CC3CC(CC(C3)C1)C2 | -7.72% (inactive) |
| O=C(NC1CC1)c1ccc2c(c1)NC(=O)c1ccccc1S2 | -6.63% (inactive) |
| Nc1nc(SCC(=O)Nc2cc(C(F)(F)F)ccc2Cl)[nH]c(=O)c1NC(=O)c1ccco1 | 30.4% (active) |
| CCN(CC)c1ccc(/C=N/NC(=O)c2cnccn2)c(O)c1 | 9.64% (inactive) |
| O=C(O)c1cccc(NC(=S)N/N=C/c2c[nH]c3ccccc23)c1 | 38.5% (active) |
| CC(=O)N1CCOc2ccc(S(=O)(=O)N3CCN(c4cccc(C(F)(F)F)c4)CC3)cc21 | -2.98% (inactive) |
| NC(=O)C1CCN(C(=O)/C(=C/c2ccco2)NC(=O)c2ccccc2)CC1 | 35.1% (active) |
| O=C(c1cnn(-c2ccc(Cl)cc2)c1)c1ccccc1O | -0.75% (inactive) |
| Cc1nc2ccccc2nc1N/N=C/c1ccc(O)cc1O | 31.6% (active) |
| O=C(Cn1c[n+](CC(=O)c2ccc([N+](=O)[O-])cc2)cn1)c1ccc([N+](=O)[O-])cc1 | 50.9% (active) and 63.7% (active) |

| Compound | inhibition |
| --- | --- |
| CC(=O)c1ccc(NC(=O)Nc2ccc([N+](=O)[O-])cc2C)cc1 | -10.5% (inactive) |
| CCOc1cccc(/C=N/NC(=S)NCCN2CCOCC2)c1O | 37.6% (active) |
| O=C(Nc1cccnc1Cl)c1cc(-c2cccc(Cl)c2)on1 | -1.19% (inactive) |
| Cc1cc(N2CCN(c3ccccc3)CC2)nc(N2CCOCC2)n1 | -12.7% (inactive) |
| COc1ccc(C(=O)NNC(=O)c2cnccn2)cc1[N+](=O)[O-] | 28.7% (active) |
| COc1ccc(C(=O)N2CCCN(C)CC2)c(OC)c1 | -1.62% (inactive) |
| Cc1nn(-c2ccccc2)c(C)c1NC(=O)COc1ccc(Cl)cc1Cl | -6.26% (inactive) |
| Cc1cc(C)n(-c2ccc(NC(=O)C3CCCCN3C(=O)c3cccs3)cc2)n1 (configuration not stated) | 10.7% (inactive) |
| CC(=O)N1c2ccc(S(=O)(=O)NCCC(=O)N(C)C3CCCCC3)cc2CC1C (configuration not stated) | 0.68% (inactive) |
| COc1ccc(-c2csc(NC3OC(=O)c4ccccc43)n2)cc1 (configuration not stated) | 3.33% (inactive) |
| COc1ccc(C)cc1Nc1nc(C)nc2c1oc1ccccc12 | 2.6% (inactive) |
| CC(C)c1c(C(=O)N/N=C/c2ccccc2C(=O)O)nnn1-c1nonc1N | 2.33% (inactive) |
| Cc1csc(=NC(=O)c2ccccc2)n1CCO | 4.05% (inactive) |
| O=C(c1cc2cc(Br)cc(Br)c2oc1=O)N1CCOCC1 | -1.08% (inactive) |
| CC(C)C(=O)Nc1nnc(SCC(=O)N2C(C)CCCC2C)s1 (configuration not stated) | -5.69% (inactive) |
| Cc1c(C)c2ccc(OCC(=O)N3CCC(C(=O)O)CC3)c(C)c2oc1=O | 3.02% (inactive) |
| Cc1cc(-c2n[nH]c(=S)n2/N=C/c2ccco2)n[nH]1 | 6.34% (inactive) |
| COc1ccccc1C(=O)Nn1cnnc1 | 18.1% (inactive) |
| CC(OC(=O)c1ccc2noc(-c3ccccc3)c2c1)C(N)=O (configuration not stated) | 31.9% (active) |
| CCOC(=O)c1c(N)sc2c1CCCC2=O | 13.3% (inactive) |
| CSc1ccc(S(=O)(=O)NCc2ccc(Cl)cc2)cc1 | 5.25% (inactive) |
| CSCC[C@H](NC(=O)N1CCn2c1nc1ccccc12)C(=O)NC1CCCCC1 | 2.15% (inactive) |
| O=C1CSC(=S)N1/N=C/c1ccc(O)c([N+](=O)[O-])c1 | 39.1% (active) |
| N#C/C(=C\c1ccc(-c2cccc([N+](=O)[O-])c2)o1)C(=O)NCCN1CCOCC1 | 2.81% (inactive) |
| O=S(=O)(NC1CC1)c1ccc(F)c(F)c1 | -0.16% (inactive) |

| Compound | inhibition |
| --- | --- |
| O=C(Oc1ccccc1C(=S)N1CCCCC1)c1cc([N+](=O)[O-])cc([N+](=O)[O-])c1 | 13.9% (inactive) |
| Fc1ccccc1COc1cccc2cccnc12 | -17.2% (inactive) |
| O=C1C(=O)N(CCCO)C(c2ccccc2)/C1=C(\O)c1ccc(Br)cc1 (configuration not stated) | -0.04% (inactive) |
| Cc1cc(C)nc(N/N=C/c2ccncc2)n1 | 11% (inactive) |
| COc1ccc(/C=N/S(=O)(=O)c2ccccc2)cc1OC | -9.39% (inactive) |
| O=C(Nc1ccc(C(=O)N2CCOCC2)cc1)Nc1cccc(C(F)(F)F)c1 | -2.75% (inactive) |
| Cc1cc(NC(=O)CSc2nnc(-c3ccc(Cl)s3)o2)no1 | 21.4% (inactive) |
| Cc1ccnc(N2CCCC(C(=O)NC3CC3)C2)n1 (configuration not stated) | 0.97% (inactive) |
| Cc1nnc(N/N=C/c2ccccn2)[nH]c1=O | 8.17% (inactive) |
| O=[N+]([O-])c1ccc(N=Cc2c(O)ccc3ccccc23)cc1 | -0.85% (inactive) |
| CC1(C)CC(=O)C=C(Nc2ccccc2)C1 | -2.72% (inactive) |
| O=S1(=O)CCOC[C@H](CC2CCCCC2)N1Cc1ccc(F)cc1 | -13.1% (inactive) |
| CCOc1ccc(CNC(=O)CCC(=O)N2CCSc3ccccc32)cc1 | 6.53% (inactive) |
| O=C(Nc1ccccc1)c1ccco1 | 2.58% (inactive) |
| Cc1ccc(CNC(=O)C(=O)c2cn(CC(=O)N3CCCC3)c3ccccc23)cc1 | 2.97% (inactive) |
| O=C(CSc1ncn[nH]1)Nc1nc(-c2cccc([N+](=O)[O-])c2)cs1 | 41.6% (active) |
| CCOC(=O)C1CCCN(S(=O)(=O)c2ccc3c(c2)C(C)(C)C(=O)N3C)C1 (configuration not stated) | 7.85% (inactive) |
| COc1cc(/C=C2/C(=O)NN(c3ccc(F)cc3)C2=O)cc([N+](=O)[O-])c1O | 9.62% (inactive) |
| O=C(/C=C/Nc1ccccc1OC(F)(F)F)C(F)(F)F | -3.52% (inactive) |
| O=C1CCN(CCCc2ccccc2)CCN1CCO | 10.1% (inactive) |
| Cc1ccc(C2Nc3cccc4cccc(c34)N2)cc1 | 19.1% (inactive) |
| O=C(c1ccc[nH]c1=S)N1CCN(S(=O)(=O)c2ccc(Br)cc2Cl)CC1 | 29.6% (active) |
